Structures are written as SMILES. About 83,000 compounds went through this panel and 20% of them were active in at least one assay; those are over-represented in the sample as a whole.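 The test compound was applied at a single concentration to cells in 96-well plates for 48 hours, and percent growth was recorded.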 Unmarked numbers belong to inactive results. Active and inactive are the calls of the source. The calls were made as follows: active = growth percent below 10; inactive = the rest.

The assay has as its system COLO 205 colon. The assay is described as follows: NCI-60 one-dose screen, 48 h (100 = growth as untreated, 0 = no growth, -100 = all killed). To be noted: 10 µM unless noted.
With `CC1Cc2c(Cl)ncnc2N(C)c2ccc(F)cc21` (stereo not given), the growth is 92.5%.

On to `N#CC1=C(N)Oc2c(sc3c(Br)cccc23)C1c1ccc(F)cc1` (stereo not given), for which the growth was -35.7% (active).

In the case of `COc1ccc(/C(C)=C(/c2ccc(OCCCN(C)C)cc2)c2ccc(OC(=O)Cc3ccccc3)cc2)cc1`, the growth was 76.1%.

As to `O=C1Nc2ccccc2[C@]12CC(c1ccccc1)=NN2`, the growth was 3.6% (active).

With `CN(CCOc1ccc(C#N)cc1)CCOc1ccc(C#N)cc1`, the growth is 52.1%.

For the molecule `Cc1ccc(Sc2nnc(/N=C3\C(=O)Nc4ccccc43)s2)cc1`, the growth is 116%.

With `Cn1cc(-c2nonc2-c2c[nH]c3ccc(Br)cc23)c2cc(Br)ccc21`, the growth is 49.1%.

In the case of `Cc1ccc(NC(=S)NNC(=S)NNc2ccccc2)cc1C`, the growth was 107%.

Consider `COc1ccc(-c2csc(N(C(=O)N3CCN(c4cc5c(cc4F)c(=O)c(C(=O)O)cn5C4CC4)CC3)c3ccccc3)n2)cc1`, for which the growth is 17.9%.

For the molecule `O=[N+]([O-])c1ccc(N/N=C(/C(=N/Nc2ccc([N+](=O)[O-])cc2)c2ccccc2)c2ccccc2)cc1`, the growth is 87.3%.

`CCCCCCCCn1ccc2cc(NC(=O)CN3CCN(c4nc(C)cc(Cl)n4)CC3)ccc21`: the growth is 100%.

For `COc1ccc(-c2cc(-c3ccc(Cl)cc3)c(C#N)c(=O)n2CCCCC(=O)Nc2ccccc2N)cc1`, the growth is 20.2%.

As for `CCOC(=O)c1c2c(n3ccc(C)cc13)C(=O)c1ccccc1C2=O`, the growth is 108%.

As to `COc1ccc(-c2nc3c(c(-c4ccccc4)nn3-c3ccccc3)c(-c3ccc(N4CCN(C)CC4)cc3)c2C#N)cc1`, the growth is 114%.

In the case of `Cc1ccc(-n2c(=S)[nH]c3sc4c(c3c2=O)CCC(=O)C4)cc1`, the growth is 81.6%.

On to `COc1cc(-c2cc(-c3ccc(N(C)C)cc3)nc(N3CCC(O)CC3)c2C#N)cc(OC)c1OC`, for which the growth was -17.2% (active).

Take `O=Cc1ccc([N+](=O)[O-])s1`: the growth was 107%.

Consider `CC1=NN(c2nc(SCC(=O)Nc3nc4ccc(C)cc4s3)nc(-c3ccccc3)c2C#N)C(=O)C1`, for which the growth was 118%.

With `O=C(CSc1nc(-c2ccccc2)[nH]c1S(=O)(=O)c1ccccc1)NC1CC1`, the growth is -30.9% (active).

For the molecule `Nc1ncnc2c1N=C(c1ccc3c(c1)OCO3)CC(c1cccc(Nc3ccnc4cc(Cl)ccc34)c1)N2` (stereo not given), the growth is 82.7%.

Regarding `O=C(CN1C(=O)CCC1=O)Nc1ncc(Cc2ccc(F)cc2)s1`, the growth was 113%.

In the case of `Cn1cc(-c2csc(-c3ccc(Cl)cc3)n2)c2cccnc21`, the growth was -65.8% [100 µM] (active).

As for `CN(Cc1ccc(C(F)(F)F)cc1)CC(O)C(=O)Nc1ccc(Cl)cc1` (stereo not given), the growth is -68.6% (active).

Turning to `CCCCCOc1ccc(C(=O)/C(Br)=C/C(=O)O)cc1`, the growth was 105%.

As for `CCN(CC)CCCN1C(=O)c2c(c(C)c3c(oc4cc(O)ccc43)c2C)C1=O`, the growth was 57.4%.

For the molecule `CCOP(=O)(OCC)c1nc(-c2ccccc2)oc1NCc1cccnc1`, the growth was 117%.

As to `O=C(CCC(=O)N/N=C/c1ccccc1O)N/N=C/c1ccccc1O`, the growth is 35.4%.

With `S=C(Nc1ccc(-c2nc(N3CCOCC3)c3cccn3n2)cc1)Nc1cccnc1`, the growth is 28%.

Consider `N#Cc1c(N)nnn1Cc1cc(=O)oc2c1ccc1ccccc12`, for which the growth is 112%.

Regarding `Fc1ccc2[nH]cc(-c3nonc3-c3c[nH]c4ccc(Br)cc34)c2c1`, the growth was -45.5% (active).

As for `O=Nc1c(-c2c(O)[nH]c3ncccc23)[nH]c2ccccc12`, the growth was 108%.

On to `Fc1cccc(CNc2c3ccccc3nc3ccccc23)c1F`, for which the growth was 40.9%.

In the case of `CCn1c(=S)sc2c(Nc3ccc(F)cc3)nc(-c3cccnc3)nc21`, the growth is 72.5%.

Take `CC(C)(C)n1cc(-c2ccnc(NCCNS(=O)(=O)c3cccc(F)c3)c2)c(-c2ccccc2)n1`: the growth is 78.3%.

On to `Cc1cc2c(O)c(-c3cc(Cl)ccc3Cl)c3sc(=O)oc3c2cc1C`, for which the growth is 112%.

Consider `Fc1ccc(-c2nn(-c3ccccc3)cc2-c2nc3ccccc3o2)cc1`, for which the growth is 140%.

On to `OB(O)c1cccc(-c2nc3ccc4[nH]ncc4c3c3c2CCCC3)c1`, for which the growth was 41.7%.

As for `O=C(CSc1nc2ccc([N+](=O)[O-])cc2[nH]1)Nc1ccc(F)cc1`, the growth was 68.3%.

As to `CNC(=O)c1c(NC(=O)c2ccc(C(F)(F)F)cc2)sc2c1CCC(=O)C2`, the growth is -36.1% (active).

As for `N#Cc1cccc(NC(=O)c2oc3ccccc3c2-c2cnn(-c3ccccc3)c2)c1`, the growth is 91.8% [50 µM].

Values taken from PubChem BioAssay (NCI).
